A selection: hits, their analogues and other compounds. The true share with any hit is near 4.2%.
SW480 rerep – DNA re-replication induction in SW480 cells; Potency, µM (doses to about 46.1 µM), without a hit: at the highest dose re-replication activation, most hits filed as activators; SW480 DNA re-replication, Hoechst DNA content imaging, 48 h; 340,000 tested, 1.8% active; note: % of control where 0% means no effect; nearly all actives have a fitted effect of over 55% in size
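Hoechst fluorescence of nuclei (405 nm excitation, 500-530 nm emission) measured by plate-scanning imager after 48 hr compound exposure at 37 C; re-replication scored as increased number of nuclei with elevated intensity.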
MCF10A rerep – induces DNA re-replication in MCF 10a normal breast cells | AID 624296 | Potency, µM (series often up to 46.1 µM), without a hit: at the highest dose activity, positive = re-replication, usual class: activators | MCF 10A DNA re-replication, Hoechst nuclear intensity, 48 h | 350,000 tested, 2.9% active; note: % of control where 0% means no effect; nearly all actives have a fitted effect of over 50% in size
Mito fusion yeast – inhibitors of mitochondrial division or activators of mitochondrial fusion. S. cerevisiae fusion-defective mutant growth rescue, CellTiterGlo 48 h. Potency, µM (titrated, usually from 46.1 µM), for the others: at the top dose growth rescue (activation), most hits filed as activators. 320,000 tested, 0.23% active. AID 485298; note: % of control where 0% means no effect; nearly all actives have a fitted effect of over 45% in size
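Luminescent cell viability in 1536-well qHTS format served as the measure of rescued growth in ts fusion-mutant S. cerevisiae cultured on non-fermentable YPEG for 48 hours at 37C.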
AT treatment – potential ataxia-telangiectasia treatments restoring KAP-1 phosphorylation; 320,000 tested, 0.19% active; AID 485349; Potency, µM (top dose mostly 57.5 µM), for the others: at the highest dose activation, most hits filed as activators; F2112 A-T fibroblasts, KAP-1 phosphorylation AlphaLISA; neocarzinostatin DNA damage 30 min before lysis; note: % of control where 0% means no effect; nearly all actives have a fitted effect of over 45% in size
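ATM-like activity read as KAP-1 phosphorylation via AlphaLISA donor/acceptor antibody pairs after lysis and 6 hr at 25C. Cells were ATM-null patient fibroblasts (F2112, hTERT), dosed 60 min, then exposed to the DSB inducer NCS for 30 min.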
Integrin act MD – integrin-mediated muscular dystrophy alleviation activation | AID 624291 | Potency, µM (series often up to 38.3 µM), for the others: top-dose activation, hits mostly activators | alpha7betagal myoblasts, beta-gal FDG fluorescence, 48 h | 350,000 tested, 0.064% active;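 note: 100% = response of the positive control SU9516; nearly all actives have a fitted effect of over 60% in size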
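Alpha7betagal+/- myoblasts (passage 13) were plated 16-24 hr, then exposed to compounds (1:260 dilution of DMSO stock) for 48 hours at 37C. After MPER lysis, β-galactosidase reporter activity was read as FDG fluorescence (ex 480/em 540) after 30 minutes.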
Numbers without * were called inactive; u = inconclusive; x = no result shown; ! = a repeat was not active; [ ] = another dose, or the depositor's remark. Calls come from the whole dose curve; as a rule, active = well fitted activation curve with a large enough effect; inconclusive = small, poorly fitted or top-dose-only effect; inactive = no such curve, though single readings can be large or run the other way. Potency is the fitted concentration of half-maximal effect.

SMILES	SW480 rerep	MCF10A rerep	Mito fusion yeast	AT treatment	Integrin act MD
CCOCCCNC(=O)/C(C#N)=C/c1cc(Br)c(O)c(Br)c1	8.2µM*	12µM*	0%	-20%	-47%
CCc1ccc(/C=C/C(=O)c2c(C)cc(C)[nH]c2=O)cc1	u	18µM*	-5%	6%	-52%
COc1ccc(C(CC(=O)c2ccc(C)cc2)C(C#N)C#N)cc1OC (stereo not given)	u	21µM*	1%	6%	-26%
COC(=O)c1ccc(COC(=O)c2ccc(CO)cc2)o1	3%	0%	-1%	x	7%
O=C(Cn1c(NCCCO)nc2ccccc21)c1ccc(Cl)cc1	12%	1%	-3%	-3%	-2%
CC(C)(C)c1ccc(NC(=O)C2=CN3CCS(=O)(=O)N=C3C=C2)cc1	u	10%	-3%	-13%	4%
CCN(CC)c1ccc(/C=C2/SC(=O)N(C(C)C)C2=O)o1	5.2µM*	u	2%	-25%	-70%
COCCN(CC(=O)Nc1cccc(C)c1C)C(=O)/C=C/c1ccc2c(c1)OCCO2	x	x	x	x	1%
CCN1CCc2c(sc(NC(=O)Nc3ccc(Cl)c(Cl)c3)c2C(N)=O)C1	15µM*	9.2µM*	-9%	25µM*	-101%
COC(=O)c1ccc(CSc2nnc(Nc3ccc(C)cc3)s2)o1	-5%	3%	-5%	-8%	-17%
CN(Cc1ccccc1)C(=O)c1ccc(NC(=O)Cc2ccc(NC(=O)C3CCN(C(=O)CCc4ccccc4)CC3)cc2)cc1	u	15µM*	x	x	-20%
CC(Sc1cccc[n+]1[O-])C(=O)NC1CCCCC1C (stereo not given)	-29%	20%	x	7%	0%
Nc1c(N(CCC2=CCCCC2)C(=O)CCCOc2ccccc2)c(=O)[nH]c(=O)n1Cc1ccccc1	3%	16%	-4%	-7%	-1%
O=C(N/N=C/c1ccco1)c1cc(-c2ccncc2)nc2ccccc12	16µM*	u	-1%	-9%	-16%
O=C(Cn1cnc2c(oc3nc4c(cc32)CCCC4)c1=O)Nc1cccc(Cl)c1	u	18µM*	1%	1%	6%
CCCc1c(C(=O)N/N=C/c2ccccc2C(F)(F)F)nnn1-c1nonc1N	-1%	13%	5%	1%	-21%
Cc1ccc(NC(=O)c2sc3nc4c(c(-c5ccco5)c3c2N)CCC4)cc1	13%	1.8µM*	-3%	x	21%
COc1cc2nc(CN(C)Cc3nc4ccccc4c(=O)[nH]3)[nH]c(=O)c2cc1OC	16µM*	u	-2%	1%	12%
CCCCCCCCCCCC(=O)[O][Sn]([CH2]CCC)([CH2]CCC)[O]C(=O)CCCCCCCCCCC	3%	11%	x	x	x
CCOc1ccc(NC(=O)c2sc3nc(N4CCOCC4)c4c(c3c2N)CCCC4)cc1	2.9µM*	23µM*	1%	1%	31%
CC1=C(C(=O)Nc2ccccc2)C(c2ccc[nH]2)n2ncnc2N1 (stereo not given)	x	x	-5%	1%	x
CN1/C(=C/C(=O)COC(=O)C2COc3ccccc3O2)C(C)(C)c2ccccc21 (stereo not given)	3%	-1%	x	x	-10%
CNC[C@@H]1OCc2ccccc2-c2c(n(C)c3ccccc23)C(=O)N([C@H](C)CO)C[C@H]1C	x	x	x	x	-12%
COc1ccc(CCN2CC(C(=O)NCCN3CCCC3=O)CCC2=O)cc1 (stereo not given)	-11%	-2%	-5%	-3%	21%
O=C(Nc1ccc(S(=O)(=O)Nc2nccs2)cc1)c1ccc(F)c(S(=O)(=O)N2CCOCC2)c1	5%	-1%	-2%	4%	10%
SMILES	SW480 rerep	MCF10A rerep	Mito fusion yeast	AT treatment	Integrin act MD
CCSc1nnc(NC(=O)CCNS(=O)(=O)c2ccccc2F)s1	-42%	-2%	13%	-5%	-10%
CCOC(=O)/C(=C\c1ccc(OC)c(OC)c1)C(=O)c1cccnc1	20%	26µM*	-1%	-2%	4%
O=C(N/N=C/C=C\c1ccco1)c1cccs1	8%	u	-1%	3%	-19%
COc1cccc(NC(=S)/C(=C(\[O-])c2ccc([N+](=O)[O-])cc2)[n+]2ccccc2)c1	11%	12%	-8%	4%	u
COc1ccc2cc(C3=CC(=O)CCC3)ccc2c1	-2%	4%	x	x	-3%
O=S(=O)(Nc1nc2ccccc2s1)c1ccc(Br)s1	-1%	4%	14%	2%	-8%
N#C/C(=C\c1ccccn1)c1nc2ccccc2s1	16µM*	15µM*	20%	7%	-32%
Cc1ccc(Cl)cc1N1CCN(S(=O)(=O)c2ccc3[nH]c(=O)ccc3c2)CC1	1%	23µM*	5%	-1%	-16%
Cc1ccc(NC(=S)NC2CCSc3ccccc32)cc1C (stereo not given)	18µM*	18µM*	-11%	-2%	-15%
N#C/C(=C\c1cc([N+](=O)[O-])ccc1Cl)C(N)=O	8.2µM*	21µM*	0%	-4%	-75%
Cc1ccc(C(=O)N/N=C/c2ccc([N+](=O)[O-])s2)cc1	u	24%	12%	2%	-40%
NC(=O)C1=CN(C2OC(COP(=O)(O)OP(=O)(O)OC[C@H]3O[C@@H](n4cnc5c(N)ncnc54)[C@H](OP(=O)(O)O)[C@@H]3O)C(O)C2O)C=CC1 (stereo not given in full)	x	x	-1%	x	x
Cc1cccc(CSC2=NCCN2C(=O)c2ccc(S(=O)(=O)N(C)C)cc2)c1	29µM*	3%	2%	1%	-42%
NS(=O)(=O)c1ccc(NC(=O)COC(=O)c2ccc([N+](=O)[O-])s2)cc1	16µM*	4%	2%	3%	-6%
Cn1nc(C(=O)N2CCN(c3cccc(Cl)c3)CC2)c2c1-c1ccccc1S(=O)(=O)C2	-1%	5%	11µM*	0%	-4%
COc1cccc(-c2cc(=O)c3cc(NC(=O)c4ccccc4)ccc3[nH]2)c1	2.9µM*	5.8µM*	-3%	2%	9%
COc1ccccc1C(=O)Nc1ccc2c(c1)nc(CCNC(C)=O)n2C	-12%	-4%	-2%	-2%	-6%[7.66 µM]
CCc1ccc(Nc2nnc(SCC(=O)NC(=O)CN3CCCC3=O)s2)cc1	-35%	-3%	1%	5%	-13%
O=C(CCCN1CCC(O)(c2ccc(Cl)cc2)CC1)c1ccc(F)cc1	-66%	21µM*!	12µM*!	-6%	x
COc1ccc(Nc2nc(-c3ccccc3)nc3ccccc23)cc1S(=O)(=O)N1CCOCC1	1%	u	4%	-1%	-42%
CCC(C)Sc1cc(-c2nc3ccc(Cl)cn3c2NC2CCCCC2)ccc1OC (stereo not given)	u	u	x	7%	-10%
Cc1ccc([N+](=O)[O-])cc1S(=O)(=O)N(C)C	x	x	13%	x	x
CCOC(=O)c1sc(/N=C/c2c(O)ccc3ccccc23)cc1C	-10%	15µM*	0%	8%	-2%
CC(C)C(C(=O)O)N1CCS(=O)(=O)CC1 (stereo not given)	3%	3%	-8%	2%	7%
COc1ccc(N(C)C(=O)Cc2c(C(=O)O)n(C)c3ccccc23)c(OC)c1	0%	4%	3%	7%	-3%
CCOC(=O)c1[nH]c(C)c(C(=O)Nc2ccccc2F)c1C	8.2µM*	7.3µM*	7%	0%	12%

Screens from PubChem BioAssay.
